About 79,000 compounds went through this panel and 15% of them were active in at least one assay; those are over-represented in the sample as a whole. Values without a mark were called inactive. The source made the active and inactive calls. Rule as the data show it: active = growth inhibition above about 70%; inactive = the rest.

These results are taken from PubChem BioAssay (NCI).

The nature of the experiment: NCI Yeast Anticancer Drug Screen. Data for the sgs1 mgt1 strain (AID 161).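 Also: 0% = growth of cultures given vehicle only.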 To be noted: S. cerevisiae sgs1 mgt1 strain, at 50.0 µM, active compounds read high. On the procedure:
Growth inhibition of yeast strains with defined genetic alterations is measured as a screen for potential anti-cancer activity. Selected strains with alterations in DNA damage repair or cell cycle control were exposed to compounds and growth inhibition was measured relative to vehicle treated controls. The strain used in this assay is sgs1 mgt1
`OC1CCCCC12CC2` (stereo not given): the growth inhibition was 5%.

With `COc1cc(/C=C/c2ccccn2)oc(=O)c1`, the growth inhibition is -2.05%.

On to `Cc1cccc2c1Oc1ccccc1C2NC(=O)c1ccc([N+](=O)[O-])cc1` (stereo not given), for which the growth inhibition was -34.5%.

`CC1CCC(NC(=O)NCCCl)c2ccccc21` (stereo not given): the growth inhibition was -1.8%.

Regarding `Oc1cccc2c1N1CCN2CC1`, the growth inhibition was 11.2%.

As for `CCC(O)C(C)(C)N` (stereo not given), the growth inhibition is 2.7%.

Regarding `OC(CI)C1OCOC(CI)C1O` (stereo not given), the growth inhibition is 10.7%.

For `CCOC(=O)c1c(N=P(c2ccccc2)(c2ccccc2)c2ccccc2)nnc(-c2ccccc2)c1-c1ccccc1`, the growth inhibition was 10.9%.

As for `O=Cc1ccnc2c(Cl)cccc12`, the growth inhibition was -1.1%.

Turning to `ON=C(c1ccccc1)c1ccccc1`, the growth inhibition was -2.05%.

`CC(=O)OCC(CBr)(CBr)COC(C)=O`: the growth inhibition is -6.05%.

Regarding `CC/C=N/Nc1ccc([N+](=O)[O-])cc1[N+](=O)[O-]`, the growth inhibition is 4.6%.

In the case of `C=C1CC(C)(C)CN(Cc2ccc([N+](=O)[O-])cc2)C(C(=O)OC)=C1C(=O)OC`, the growth inhibition was 24.4%.

`O=[N+]([O-])c1ccc(O)c(O)c1`: the growth inhibition was -10%.

Take `N#CN=C(N(Cc1ccccc1)Cc1ccccc1)N(Cc1ccccc1)Cc1ccccc1`: the growth inhibition is -18.6%.

Regarding `COc1ccc(/C=C2\Cc3ccccc3C2=O)cc1OC`, the growth inhibition was -9.85%.

For the compound `Cc1c[n+]([O-])n(-c2ccccc2)n1`, the growth inhibition is 0.7%.

For `C1=Cc2c3c(c4c(c2C1)C=CC4)C=CC3`, the growth inhibition is -1.2%.

As to `O=Cc1ccc(C=O)cc1`, the growth inhibition is 26.9%.

Take `CC(C)C(CCN1CCCC1(C)C)(C(N)=O)c1ccccc1` (stereo not given): the growth inhibition is -4.2%.

Regarding `CCCCCCCCCCCCCCCCCC[N+](CCCC)(CCCC)CCCCCCCCCCCCCCCCCC` (tested in a mixture with another compound), the growth inhibition was 1.7%.

`COc1ccc2ncc(COC(=O)NC3CCCCC3)c(COC(=O)NC3CCCCC3)c2c1`: the growth inhibition is 24.4%.

With `CCCS(=O)(=O)N1CCC(C)CC1`, the growth inhibition is 5.85%.

On to `C=C(C)C(C)(C)/C(C)=N\Nc1ccc([N+](=O)[O-])cc1[N+](=O)[O-]`, for which the growth inhibition is 6.2%.

For `Cc1cc(C)n(C2OC(CO)C(O)C(O)C2O)c(=S)c1C#N` (stereo not given), the growth inhibition was 29.6%.

As to `C[N+](C)(C)c1ncncn1`, the growth inhibition was -10.8%.

Take `CC(C)(C)C(=O)N/N=C\c1ccc([N+](=O)[O-])s1`: the growth inhibition was 20.4%.

`COc1ccc(CCc2cc(OC)c(O)c(OC)c2)cc1`: the growth inhibition is 36%.

With `OC(C1=C/C(=C\c2ccncc2)c2ccccc21)c1ccncc1` (stereo not given), the growth inhibition is 96.8% (active).

For the compound `CC1=CC(=O)CC2(C)CCC(C(C)CC(=O)CC(C)C)CC12` (stereo not given), the growth inhibition is 91% (active).

Regarding `COc1cc([N+](=O)[O-])ccc1NC(=O)Nc1ccc(Cl)cc1[N+](=O)[O-]`, the growth inhibition was 24.6%.

Regarding `CCOC(=O)c1ccc(NC(=O)SCCC(=O)O)cc1`, the growth inhibition is -7.1%.

Regarding `CC(=O)Nc1ccc(C(=O)NN2C(=O)C(Cl)C2c2ccc(Cl)cc2)cc1` (stereo not given), the growth inhibition was -42.8%.

`COC(=O)c1ccc(CSc2ccccc2NC(=S)Nc2cccc(SC)c2)o1`: the growth inhibition is -18.6%.

With `Cc1ccc(NC(=O)c2ccco2)c(C)c1`, the growth inhibition was 5.05%.

For the compound `Cc1c(-c2ccccc2)[nH]n(C2=NCCN2)c1=O`, the growth inhibition is -31.4%.

With `CC(=O)Nc1ccc2ccccc2c1`, the growth inhibition is 0.3%.

With `C/C(=N/N)c1sc(-c2nc(C)c(/C(C)=N\N)s2)nc1C`, the growth inhibition was -26.9%.

On to `CCOC(=O)c1cnc2ccc(OC)cc2c1`, for which the growth inhibition is -6.35%.

`COC(=O)C(Cc1[nH]c(N=Nc2ccc(Br)cc2)nc1N=Nc1ccc(Br)cc1)NC(C)=O` (stereo not given): the growth inhibition was 27.1%.
